High-throughput results (PubChem)
A selection: hits, their analogues and other compounds. The true share with any hit is near 3.1%.
pS6 MEF inh: reduces mTORC1 signaling in Tsc2 and p53 null MEF cells | Tsc2-/- p53-/- MEF, phospho-rpS6 immunofluorescence/PI, 24 h | Potency, µM (titrated, usually from 38.3 µM), inactives show at the highest dose activity change, negative = inhibition, usual class: inhibitors | 0.78% of 44,000 active;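 further: potency means the concentration at half of the fitted maximal effect; plate controls were DMSO for no effect and rapamycin for full effect; nearly all actives have a fitted effect of over 50% in size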
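Read-out: phospho-S6 Alexa-488 intensity over PI intensity per well, scored as % active cells using thresholds from rapamycin (7.5 nM) and DMSO controls. Tsc2-/-, p53-/- MEFs exposed to compound for 24 h; PI cell count recorded as viability.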
p53null 32C kill: kills p53 null cells at the permissive temperature; H1299-neo p53 null cells, ATP luminescence, 24 h, 32C; Potency, µM (highest dose often 46.1 µM), without a hit: at the top dose activity change, negative = cytotoxicity, usual class: cytotoxic; 0.62% of 55,000 active; AID 903;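 further: potency means the concentration at half of the fitted maximal effect; 0% = DMSO only and -100% = full killing by 100 µM tamoxifen; nearly all actives have a fitted effect of over 55% in size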
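We seeded p53-null H1299-neo cells, incubated them overnight at 37C, and added compounds across a range up to 46 uM. After 24 hours at 32C, ATP reagent was applied for 20 min at room temperature and luminescence recorded.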
OvCa metastasis: ovarian cancer metastasis inhibition, 3D TME model. Potency, µM (highest dose often 45.8 µM), for inactives: at the highest dose activity change, negative = inhibition, most hits filed as inhibitors. 0.1% of 46,000 active. AID 1963576. SKOV3ip1-GFP adhesion/invasion on 3D omental model, fluorescence;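 further: potency means the concentration at half of the fitted maximal effect; plate controls were DMSO wells for no effect and tomatine positive control wells for full effect; nearly all actives have a fitted effect of over 65% in size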
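Adhesion/invasion was scored as fixed GFP-labeled SKOV3ip1 cell counts (488/509 nm), normalized to DMSO and tomatine controls. Cancer cells in serum-free medium, with four compound doses (0.36-46 umol/L), sat 2 hr at RT then 16 hr at 37 C on a 48 hr fibroblast/mesothelial/ECM culture.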
PMP22 txn: PMP22 gene transcription modulation. S16 Pmp22-F2sN Schwann cells, FLuc/NLuc coincidence luminescence, 24 h. 2% of 43,000 active. Potency, µM (titrated, usually from 57.5 µM), without a hit: top-dose activity change, negative = inhibition, hits mostly inhibitors; active means clear falling dose curves in both reporters; inconclusive means both reporters move, but less clearly or upward; inactive means either reporter flat; the % is the NLuc reporter signal; further: potency means the concentration at half of the fitted maximal effect; on the % scale 0 is the no-effect control and ±100 the full control effect
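qHTS, 1536-well. Cells seeded, compounds added by pin tool, 24 h 37C. Nano-Glo reagent 1 (lysis/FLuc), 10 min RT, read; Stop&Glo, 10 min RT, read NLuc.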
p53null 39C tox: p53 null cell cytotoxicity, nonpermissive temperature | AID 904 | Potency, µM (series often up to 46.1 µM), for the others: at the highest dose activity, negative = cell killing, most hits filed as cytotoxic | H1299 p53-null (neo) cells, 39C, ATPlite viability, 24 h | 0.97% of 55,000 active;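 further: potency means the concentration at half of the fitted maximal effect; 0% = DMSO only and -100% = full killing by 100 µM tamoxifen; nearly all actives have a fitted effect of over 50% in size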
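Cells seeded at 600/well, 37C overnight. Compound added (up to 46 uM), plates shifted to 39C for 24 hr. ATPlite added, luminescence read after 20 min at room temperature.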
S16 viability: cytotoxicity in S16 Pmp22-F2sN Schwann cells | S16 Pmp22-F2sN Schwann cells (luciferase reporters placed in the Pmp22 gene) viability, CellTiter-Glo, 24 h | Potency, µM (doses to about 57.5 µM), for inactives: at the highest dose activity change, negative = cytotoxicity, hits mostly cytotoxic | 0.48% of 43,000 active; further: potency means the concentration at half of the fitted maximal effect; on the % scale 0 is the no-effect control and ±100 the full control effect; nearly all actives have a fitted effect of over 65% in size
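Luminescence from CellTiter-Glo, read by CCD camera after a 15 min room-temperature incubation, served as the viability signal. Reporter Schwann cells (S16 Pmp22-F2sN) had been treated with pin-transferred compounds for 24 h at 37C.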
NLuc saturating: counter-screen for PMP22 expression modulators: NanoLuc inhibition, saturating substrate | shares compounds with PMP22 txn | Secreted NLuc enzyme (filtered S16 cell medium), Nano-Glo luminescence | Potency, µM (top dose mostly 57.5 µM), for the others: top-dose activity change, negative = inhibition, usual class: inhibitors | 4% of 690 active | AID 1508638; further: potency means the concentration at half of the fitted maximal effect; on the % scale 0 is the no-effect control and ±100 the full control effect
NLuc Km counter: NanoLuc inhibition at Km substrate, PMP22 artifact check; shares compounds with PMP22 txn; secreted NLuc enzyme, coelenterazine luminescence, Km conditions; Potency, µM (top dose mostly 57.5 µM), for the others: at the highest dose activity change, negative = inhibition, usual class: inhibitors; 5% of 690 active; AID 1508639; further: potency means the concentration at half of the fitted maximal effect; on the % scale 0 is the no-effect control and ±100 the full control effect
FLuc ctr PMP22: inhibits firefly luciferase, PMP22 counter-screen. Potency, µM (highest dose often 57.5 µM), for the others: at the top dose activity, negative = inhibition, most hits filed as inhibitors. shares compounds with PMP22 txn. AID 1508640. purified P. pyralis FLuc, luminescence, 10 min. 690 tested, under 10 active; further: % of control where 0% means no effect
Target sequence (P08659 whole entry, looked up): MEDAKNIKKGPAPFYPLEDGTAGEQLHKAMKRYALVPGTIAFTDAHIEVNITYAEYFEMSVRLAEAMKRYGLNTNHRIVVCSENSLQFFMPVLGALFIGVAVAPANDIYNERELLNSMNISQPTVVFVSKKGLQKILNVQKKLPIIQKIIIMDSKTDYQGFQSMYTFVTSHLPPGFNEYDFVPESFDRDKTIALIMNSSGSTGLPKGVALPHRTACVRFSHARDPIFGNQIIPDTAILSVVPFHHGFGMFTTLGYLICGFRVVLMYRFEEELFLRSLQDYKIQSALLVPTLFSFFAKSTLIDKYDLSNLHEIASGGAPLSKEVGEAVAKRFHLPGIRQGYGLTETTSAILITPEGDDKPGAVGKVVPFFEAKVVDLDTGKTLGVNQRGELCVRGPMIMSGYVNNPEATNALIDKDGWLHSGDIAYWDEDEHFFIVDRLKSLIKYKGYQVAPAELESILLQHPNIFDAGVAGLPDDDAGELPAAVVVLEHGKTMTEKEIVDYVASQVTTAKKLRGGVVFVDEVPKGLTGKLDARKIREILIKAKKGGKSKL
S16 F2sN tox cnf: S16 Schwann cell cytotoxicity, confirmatory. shares compounds with PMP22 txn. S16 Schwann cells viability, CellTiter-Glo ATP luminescence, 24 h. Potency, µM (titrated, usually from 57.5 µM), for inactives: at the top dose activity change, negative = viability loss, usual class: cytotoxic. 7% of 690 active. AID 1508641; further: potency means the concentration at half of the fitted maximal effect; on the % scale 0 is the no-effect control and ±100 the full control effect
PMP22 txn conf: confirmation of modulators of PMP22 gene transcription in S16 cells; shares compounds with PMP22 txn; S16 Schwann cells Pmp22-F2sN, dual luciferase, 24 h; Potency, µM (series often up to 57.5 µM), for inactives: at the top dose activity change, negative = inhibition, usual class: inhibitors; 22% of 690 active; AID 1508646; active means clear falling dose curves in both reporters; inconclusive means both reporters move, but less clearly or upward; inactive means either reporter flat; the % is the FLuc reporter signal; further: potency means the concentration at half of the fitted maximal effect
PMP22 HiBiT cnf: confirmation of modulators of rat PMP22 protein expression. 95 tested, under 10 active. AID 1508647. shares compounds with PMP22 txn. Potency, µM (highest dose often 27.9 µM), without a hit: at the top dose activity change, negative = inhibition, usual class: inhibitors. S16 Schwann cells Pmp22-HiBiT, luminescence, 48 h
Target sequence (P25094 whole entry, looked up): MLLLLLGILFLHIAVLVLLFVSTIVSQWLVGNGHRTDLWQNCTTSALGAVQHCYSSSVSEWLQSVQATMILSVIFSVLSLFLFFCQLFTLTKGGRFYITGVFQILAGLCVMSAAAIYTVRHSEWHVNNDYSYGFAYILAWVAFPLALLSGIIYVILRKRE
* = called active by the depositor; i = inactive; ? = inconclusive; / = no result shown. Unless noted, the call rests on the fitted dose curve; in most records, active means well fitted curve in the direction sought with a large enough effect; inconclusive means small, poorly fitted or top-dose-only effect, or another doubt; inactive means no such curve, though single readings can be large; an effect the other way counts as inactive or inconclusive.

SMILES	pS6 MEF inh	p53null 32C kill	OvCa metastasis	PMP22 txn	p53null 39C tox	S16 viability	NLuc saturating	NLuc Km counter	FLuc ctr PMP22	S16 F2sN tox cnf	PMP22 txn conf	others
CCOC(=O)c1ccccc1NC(=O)n1ncc2cc(Cl)ccc21	1.6%	1.0%	14.0%	9.6%	-10.7%	-2.4%	/	/	/	/	/
O=C1CC(c2ccccc2)Cc2[nH]c(=O)c(-c3nc(-c4ccc(F)cc4)cs3)cc21 (stereo unspecified)	?	25.9%	-15.3%	3.4µM*	-17.7%	-10.6%	?	?	-13.3%	3.7%	?
CC1CCN(C(=O)CCS(=O)(=O)c2cc3c(cc2Cl)NC(=O)CO3)CC1	-4.9%	1.5%	-1.9%	-54.9%	7.5%	13.1%	-12.3%	3.0%	-17.0%	-6.3%	-27.1%
COc1ccc(Nc2c3c(nc4ccccc24)CCC3)cc1Cl	?	-1.1%	i	10µM*	?	?	-18.5%	-2.2%	2.6%	-24.2%	?
CCOc1ccc(NC(=O)c2cc3sc(Cl)cc3n2CC)cc1	-1.3%	-7.1%	-14.5%	11.9µM*	13.3%	-28.2%	2.0%	2.0%	1.3%	-6.2%	?
CCOc1ccccc1Nc1sc(C(=O)c2ccccc2)c(N)c1S(=O)(=O)c1ccc(C)cc1	4.8%	11.8%	?	2.84µM*	21.2%	?	-6.0%	6.0%	5.4%	17.3%	?
COCC(=O)NCC=Cc1ccc2ncnc(Nc3ccc(Oc4ccc(C)nc4)c(C)c3)c2c1	/	/	-1.6%	/	/	/	/	/	/	/	/
Cc1ccc(OCC(=O)Nc2ccc3nc(SCC(=O)N4CCc5ccccc54)sc3c2)cc1	-0.2%	-3.3%	-5.0%	2.38µM*	-10.6%	0.3%	-2.9%	-1.6%	-8.0%	-11.3%	7.27µM*	PMP22 HiBiT cnf=?
Cn1nnnc1SCCCNCc1cccc(OCc2ccccc2)c1	-20.6%	-6.4%	-0.1%	20µM*	-15.7%	-6.3%	-4.8%	1.2%	3.3%	-7.1%	-10.7%
COc1ccc(NC(=O)Cn2c(=O)n(Cc3ccccc3Cl)c(=O)c3cc(OC)c(OC)cc32)cc1OC	-5.6%	-7.4%	-4.4%	13.4µM*	-21.1%	23.9%	-0.6%	4.9%	-2.3%	11.3%	2.1%
COc1ccc(C(=O)Nc2nc3ccc(S(C)(=O)=O)cc3s2)cc1	/	-1.4%	/	/	-10.8%	/	/	/	/	/	/
O=C(NCCc1ccccc1)c1c[nH]c2ccc(S(=O)(=O)Nc3ccccc3F)cc2c1=O	-8.5%	1.9%	1.0%	?	-3.8%	-7.1%	-21.9%	-18.0%	-14.0%	-17.2%	-9.9%
O=c1c2c3c(sc2n(Cc2ccccc2F)c(=O)n1-c1ccc(Cl)cc1)CCCC3	-25.2%	0.9%	i	10µM*	-1.3%	-1.3%	-7.1%	-1.6%	2.4%	0.9%	?
CCOC(=O)N1CCN(Cc2nc3cc(NC(=O)C(C)C)ccc3n2C(C)C)CC1	?	4.4%	i	6.31µM*	-3.0%	?	-13.9%	4.3%	6.3%	3.7%	-18.3%
CN(C)C1CCN(C(=O)c2ccc(NC(=O)Nc3nc(N4CCOCC4)nc(N4CCOCC4)n3)cc2)CC1	/	/	22.1%	/	/	/	/	/	/	/	/
COc1ccc(NC(=O)CSc2nc(-c3ccco3)cc(C(F)(F)F)n2)cc1	-20.3%	14.1%	-3.2%	?	-24.2%	0.9%	-1.5%	7.2%	4.2%	10.0%	22.5%
O=C1COc2ccc(-c3cc(-c4ccc(F)cc4)c4c(n3)-c3ccccc3OC4)cc2N1	1.5%	/	i	16.8µM*	/	24.4%	-4.7%	7.1%	5.7%	?	?
COc1ccc(OC)c(NC(=O)Cn2cnc3onc(-c4ccc(Cl)cc4)c3c2=O)c1	23.6%	16.3%	?	5.15µM*	-4.3%	-20.8%	-6.2%	3.5%	8.4%	-17.5%	?
C[C@H](CCC(=O)O)[C@H]1CC[C@H]2[C@@H]3[C@H](O)C[C@@H]4C[C@H](O)CC[C@]4(C)[C@@H]3CC[C@]12C	/	/	3.2%	/	/	/	/	/	/	/	/
CCc1cccc(CC)c1NC(=O)N1Cc2[nH]nc(NC(=O)c3ccc(N4CCN(C)CC4)cc3)c2C1	/	/	-40.2%	/	/	/	/	/	/	/	/
CCCCCOc1ccccc1CN1C(=O)C(=O)c2cc(C)ccc21	?	1.9%	i	13.5µM*	?	0.0%	?	?	-0.6%	-5.7%	?
Cc1ccc(C(=O)Nc2ccc(S(=O)(=O)N3CCC(c4nc5ccccc5s4)CC3)cc2)cc1	2.5%	-5.6%	-12.6%	11.9µM*	-8.8%	8.5%	0.4%	4.8%	6.4%	-47.4%	14.5µM*	PMP22 HiBiT cnf=?
CCOC(=O)c1cc(NC(=O)c2ccccc2)c(=O)n2c1oc1ccc(Cl)cc12	-6.4%	-3.9%	i	?	-33.6%	?	-3.5%	3.3%	6.3%	10.0%	?
CC(C)C[C@H](NC(=O)[C@@H](NC(=O)c1cccc(-c2ccccc2)n1)[C@@H](C)O)B(O)O	/	/	-19.3%	/	/	/	/	/	/	/	/
